Experimental findings from PMC11006913 are described below.

Where a chain is given by its changes, count along the chain named.

Holding throughout (assay): PBM; 200 nM protein, PBS
Common to all, as to conditions: dsDNA, one strand shown

Test [1] has as its target HOXB4 (Homo sapiens, UniProt P17483 148-234).
Test [2] concerns the target T1, VENTX (Homo sapiens, UniProt O95231 78-163, R121Q).
T1 sequence: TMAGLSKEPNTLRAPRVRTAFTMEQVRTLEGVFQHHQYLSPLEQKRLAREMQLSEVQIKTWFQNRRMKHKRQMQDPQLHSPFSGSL

The target in test [3] is HOXA4 (Homo sapiens, UniProt Q00056 201-287, W262R).
Sequence of HOXA4 (Homo sapiens, UniProt Q00056 201-287, W262R) (Q00056 201-287 W262R): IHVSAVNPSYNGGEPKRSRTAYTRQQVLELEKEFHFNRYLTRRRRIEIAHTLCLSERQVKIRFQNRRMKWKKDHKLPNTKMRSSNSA
The target in the next test is ALX4 (Homo sapiens, UniProt Q9H161 200-286).
Sequence of ALX4 (Q9H161 200-286): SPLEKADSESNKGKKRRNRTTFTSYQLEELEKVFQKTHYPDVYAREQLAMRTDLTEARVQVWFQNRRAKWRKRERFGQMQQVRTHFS
Test [4] has as its target T2, PAX4 (Homo sapiens, UniProt O43316 9-242, R200K).
T2 sequence: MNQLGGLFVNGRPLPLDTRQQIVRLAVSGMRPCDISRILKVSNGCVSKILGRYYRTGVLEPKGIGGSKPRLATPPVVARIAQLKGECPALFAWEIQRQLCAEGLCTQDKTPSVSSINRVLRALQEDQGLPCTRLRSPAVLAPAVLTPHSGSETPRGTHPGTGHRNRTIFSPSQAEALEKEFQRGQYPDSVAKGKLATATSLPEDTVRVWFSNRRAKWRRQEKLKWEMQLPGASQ

For test [5], the target named is PRRX1 (Homo sapiens, UniProt P54821 80-166, F113S).
Sequence of PRRX1 (Homo sapiens, UniProt P54821 80-166, F113S) (P54821 80-166 F113S): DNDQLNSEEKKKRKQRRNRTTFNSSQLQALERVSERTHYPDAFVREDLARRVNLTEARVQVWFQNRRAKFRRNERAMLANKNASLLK
The target of test [6] is T3, VENTX (Homo sapiens, UniProt O95231 78-163, Y115F).
T3 sequence: T1 sequence with Y38F, Q44R

The target of the next test is HOXA2 (Homo sapiens, UniProt O43364 129-215, R185T).
Sequence of HOXA2 (O43364 129-215 R185T): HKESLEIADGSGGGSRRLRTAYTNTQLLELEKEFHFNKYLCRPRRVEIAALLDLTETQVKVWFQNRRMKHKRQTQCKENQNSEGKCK
In test [7] the target is HOXA4 (Homo sapiens, UniProt Q00056 201-287, R217L).
Sequence of HOXA4 (Homo sapiens, UniProt Q00056 201-287, R217L) (Q00056 201-287 R217L): as the sequence (Q00056 201-287 W262R) above, with R17L, R62W counted along it
For test [8], the target named is HOXB4 (Homo sapiens, UniProt P17483 148-234, V174I).
Sequence of HOXB4 (Homo sapiens, UniProt P17483 148-234, V174I) (P17483 148-234 V174I): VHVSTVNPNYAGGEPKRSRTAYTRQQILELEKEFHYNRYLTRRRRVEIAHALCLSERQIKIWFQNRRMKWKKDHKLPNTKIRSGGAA
In test [9] the target is T4, PAX4 (Homo sapiens, UniProt O43316 9-242, R200Q).
T4 sequence: T2 sequence with K192Q

Test [10] deals with T5, PAX4 (Homo sapiens, UniProt O43316 9-242, F177V).
T5 sequence: T2 sequence with F169V, K192R

The target in test [11] is HOXA4 (Homo sapiens, UniProt Q00056 201-287).
Sequence of HOXA4 (Homo sapiens, UniProt Q00056 201-287) (Q00056 201-287): as the sequence (Q00056 201-287 W262R) above, with R62W counted along it
Test [12] concerns the target MSX2 (Homo sapiens, UniProt P35548 130-214).
For test [13], the target named is T6, PAX4 (Homo sapiens, UniProt O43316 9-242, F177Y).
T6 sequence: T2 sequence with F169Y, K192R

In test [14] the target is MSX2 (Homo sapiens, UniProt P35548 130-214, F161Y).
Sequence of MSX2 (Homo sapiens, UniProt P35548 130-214, F161Y) (P35548 130-214 F161Y): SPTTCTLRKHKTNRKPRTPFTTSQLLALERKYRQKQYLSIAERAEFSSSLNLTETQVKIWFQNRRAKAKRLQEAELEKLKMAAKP
Test [15] concerns the target VAX1 (Homo sapiens, UniProt Q5SQQ9 86-172, T142I).
Test [16] deals with HOXA4 (Homo sapiens, UniProt Q00056 201-287, W262F).
Sequence of HOXA4 (Homo sapiens, UniProt Q00056 201-287, W262F) (Q00056 201-287 W262F): as the sequence (Q00056 201-287 W262R) above, with R62F counted along it
The target of test [17] is PRRX1 (Homo sapiens, UniProt P54821 80-166).
Sequence of PRRX1 (Homo sapiens, UniProt P54821 80-166) (P54821 80-166): as the sequence (P54821 80-166 F113S) above, with S34F counted along it
The target of test [18] is VAX1 (Homo sapiens, UniProt Q5SQQ9 86-172, K157R).
Sequence of VAX1 (Homo sapiens, UniProt Q5SQQ9 86-172, K157R) (Q5SQQ9 86-172 K157R): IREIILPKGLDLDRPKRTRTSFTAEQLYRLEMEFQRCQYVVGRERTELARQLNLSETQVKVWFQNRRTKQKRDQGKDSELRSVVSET

Sequence of MSX2 (Homo sapiens, UniProt P35548 130-214) (P35548 130-214): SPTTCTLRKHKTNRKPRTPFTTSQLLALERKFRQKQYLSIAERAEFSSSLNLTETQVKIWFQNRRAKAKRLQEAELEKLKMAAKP
Sequence of HOXB4 (Homo sapiens, UniProt P17483 148-234) (P17483 148-234): as the sequence (P17483 148-234 V174I) above, with I27V counted along it
Sequence of VAX1 (Homo sapiens, UniProt Q5SQQ9 86-172, T142I) (Q5SQQ9 86-172 T142I): as the sequence (Q5SQQ9 86-172 K157R) above, with T57I, R72K counted along it

Take AATAATTA: the binding signal was 13.5 upbm affinity estimate (log intensity, higher = more binding, comparable within an allelic series) in the test with HOXB4 [1]; 12 upbm affinity estimate (log intensity, higher = more binding, comparable within an allelic series) with VENTX [2]; 10.9 upbm affinity estimate (log intensity, higher = more binding, comparable within an allelic series) in the test with HOXA4 [3]; 14.2 upbm affinity estimate (log intensity, higher = more binding, comparable within an allelic series) with ALX4; 11.8 upbm affinity estimate (log intensity, higher = more binding, comparable within an allelic series) with PAX4 [4]; 11.7 upbm affinity estimate (log intensity, higher = more binding, comparable within an allelic series) with PRRX1 [5]. For the same sequence, the binding signal was 11.8 upbm affinity estimate (log intensity, higher = more binding, comparable within an allelic series) with VENTX [6]; 13.5 upbm affinity estimate (log intensity, higher = more binding, comparable within an allelic series) with HOXA2; 12.7 upbm affinity estimate (log intensity, higher = more binding, comparable within an allelic series) with HOXA4 [7]; 14.2 upbm affinity estimate (log intensity, higher = more binding, comparable within an allelic series) in the test with HOXB4 [8]; 12.2 upbm affinity estimate (log intensity, higher = more binding, comparable within an allelic series) with PAX4 [9]; 10.8 upbm affinity estimate (log intensity, higher = more binding, comparable within an allelic series) with PAX4 [10]. Besides, the binding signal with HOXA4 [11] was 14.2 upbm affinity estimate (log intensity, higher = more binding, comparable within an allelic series); in the test with MSX2 [12], 14 upbm affinity estimate (log intensity, higher = more binding, comparable within an allelic series); with PAX4 [13], 11.1 upbm affinity estimate (log intensity, higher = more binding, comparable within an allelic series); with MSX2 [14] it was 13.6 upbm affinity estimate (log intensity, higher = more binding, comparable within an allelic series); with VAX1 [15], 13.4 upbm affinity estimate (log intensity, higher = more binding, comparable within an allelic series); in the test with HOXA4 [16], 12.2 upbm affinity estimate (log intensity, higher = more binding, comparable within an allelic series). Further, the binding signal in the test with PRRX1 [17] was 13.5 upbm affinity estimate (log intensity, higher = more binding, comparable within an allelic series); with VAX1 [18] it was 13.4 upbm affinity estimate (log intensity, higher = more binding, comparable within an allelic series).

With ATTAATTA, the binding signal with HOXB4 [1] is 13.7 upbm affinity estimate (log intensity, higher = more binding, comparable within an allelic series); with VENTX [2], 12.8 upbm affinity estimate (log intensity, higher = more binding, comparable within an allelic series); in the test with HOXA4 [3] it was 11.1 upbm affinity estimate (log intensity, higher = more binding, comparable within an allelic series); in the test with ALX4, 14.7 upbm affinity estimate (log intensity, higher = more binding, comparable within an allelic series); with PAX4 [4], 12.2 upbm affinity estimate (log intensity, higher = more binding, comparable within an allelic series); in the test with PRRX1 [5] it was 12.2 upbm affinity estimate (log intensity, higher = more binding, comparable within an allelic series). The binding signal with VENTX [6] was 12.5 upbm affinity estimate (log intensity, higher = more binding, comparable within an allelic series); with HOXA2, 14 upbm affinity estimate (log intensity, higher = more binding, comparable within an allelic series); in the test with HOXA4 [7], 13.4 upbm affinity estimate (log intensity, higher = more binding, comparable within an allelic series); with HOXB4 [8] it was 14.4 upbm affinity estimate (log intensity, higher = more binding, comparable within an allelic series); with PAX4 [9] it was 12.8 upbm affinity estimate (log intensity, higher = more binding, comparable within an allelic series); in the test with PAX4 [10], 11.1 upbm affinity estimate (log intensity, higher = more binding, comparable within an allelic series). Besides, the binding signal in the test with HOXA4 [11] is 14.4 upbm affinity estimate (log intensity, higher = more binding, comparable within an allelic series); with MSX2 [12], 14.2 upbm affinity estimate (log intensity, higher = more binding, comparable within an allelic series); in the test with PAX4 [13] it was 11.6 upbm affinity estimate (log intensity, higher = more binding, comparable within an allelic series); with MSX2 [14] it was 13.8 upbm affinity estimate (log intensity, higher = more binding, comparable within an allelic series); in the test with VAX1 [15], 13.9 upbm affinity estimate (log intensity, higher = more binding, comparable within an allelic series); in the test with HOXA4 [16] it was 13.1 upbm affinity estimate (log intensity, higher = more binding, comparable within an allelic series). Moreover, the binding signal in the test with PRRX1 [17] was 13.8 upbm affinity estimate (log intensity, higher = more binding, comparable within an allelic series); with VAX1 [18], 13.8 upbm affinity estimate (log intensity, higher = more binding, comparable within an allelic series).

As to GTAATTAC, the binding signal with HOXB4 [1] is 13.7 upbm affinity estimate (log intensity, higher = more binding, comparable within an allelic series); in the test with VENTX [2] it was 12.4 upbm affinity estimate (log intensity, higher = more binding, comparable within an allelic series); in the test with HOXA4 [3], 10.8 upbm affinity estimate (log intensity, higher = more binding, comparable within an allelic series); with ALX4, 14.3 upbm affinity estimate (log intensity, higher = more binding, comparable within an allelic series); in the test with PAX4 [4], 12 upbm affinity estimate (log intensity, higher = more binding, comparable within an allelic series); in the test with PRRX1 [5] it was 11.5 upbm affinity estimate (log intensity, higher = more binding, comparable within an allelic series). Also, the binding signal was 12.4 upbm affinity estimate (log intensity, higher = more binding, comparable within an allelic series) in the test with VENTX [6]; 14.1 upbm affinity estimate (log intensity, higher = more binding, comparable within an allelic series) with HOXA2; 13.2 upbm affinity estimate (log intensity, higher = more binding, comparable within an allelic series) with HOXA4 [7]; 14.4 upbm affinity estimate (log intensity, higher = more binding, comparable within an allelic series) with HOXB4 [8]; 12.5 upbm affinity estimate (log intensity, higher = more binding, comparable within an allelic series) with PAX4 [9]; 10.6 upbm affinity estimate (log intensity, higher = more binding, comparable within an allelic series) with PAX4 [10]. Besides, the binding signal with HOXA4 [11] was 14.3 upbm affinity estimate (log intensity, higher = more binding, comparable within an allelic series); in the test with MSX2 [12], 14.2 upbm affinity estimate (log intensity, higher = more binding, comparable within an allelic series); with PAX4 [13], 11.1 upbm affinity estimate (log intensity, higher = more binding, comparable within an allelic series); with MSX2 [14], 13.9 upbm affinity estimate (log intensity, higher = more binding, comparable within an allelic series); with VAX1 [15] it was 13.9 upbm affinity estimate (log intensity, higher = more binding, comparable within an allelic series); with HOXA4 [16], 12.5 upbm affinity estimate (log intensity, higher = more binding, comparable within an allelic series). Further, the binding signal in the test with PRRX1 [17] is 13.5 upbm affinity estimate (log intensity, higher = more binding, comparable within an allelic series); with VAX1 [18], 13.9 upbm affinity estimate (log intensity, higher = more binding, comparable within an allelic series).

As for GATAATTA, the binding signal is 13.8 upbm affinity estimate (log intensity, higher = more binding, comparable within an allelic series) in the test with HOXB4 [1]; 12.5 upbm affinity estimate (log intensity, higher = more binding, comparable within an allelic series) with VENTX [2]; 11 upbm affinity estimate (log intensity, higher = more binding, comparable within an allelic series) in the test with HOXA4 [3]; 14.4 upbm affinity estimate (log intensity, higher = more binding, comparable within an allelic series) in the test with ALX4; 12 upbm affinity estimate (log intensity, higher = more binding, comparable within an allelic series) with PAX4 [4]; 12 upbm affinity estimate (log intensity, higher = more binding, comparable within an allelic series) in the test with PRRX1 [5]. Besides, the binding signal in the test with VENTX [6] is 12.3 upbm affinity estimate (log intensity, higher = more binding, comparable within an allelic series); with HOXA2, 13.9 upbm affinity estimate (log intensity, higher = more binding, comparable within an allelic series); with HOXA4 [7] it was 13.1 upbm affinity estimate (log intensity, higher = more binding, comparable within an allelic series); with HOXB4 [8], 14.5 upbm affinity estimate (log intensity, higher = more binding, comparable within an allelic series); with PAX4 [9], 12.4 upbm affinity estimate (log intensity, higher = more binding, comparable within an allelic series); with PAX4 [10] it was 10.8 upbm affinity estimate (log intensity, higher = more binding, comparable within an allelic series). For the same sequence, the binding signal with HOXA4 [11] is 14.3 upbm affinity estimate (log intensity, higher = more binding, comparable within an allelic series); in the test with MSX2 [12], 14.1 upbm affinity estimate (log intensity, higher = more binding, comparable within an allelic series); with PAX4 [13], 11.3 upbm affinity estimate (log intensity, higher = more binding, comparable within an allelic series); with MSX2 [14], 13.7 upbm affinity estimate (log intensity, higher = more binding, comparable within an allelic series); with VAX1 [15], 13.8 upbm affinity estimate (log intensity, higher = more binding, comparable within an allelic series); with HOXA4 [16], 12.6 upbm affinity estimate (log intensity, higher = more binding, comparable within an allelic series). The binding signal in the test with PRRX1 [17] was 13.7 upbm affinity estimate (log intensity, higher = more binding, comparable within an allelic series); with VAX1 [18], 13.7 upbm affinity estimate (log intensity, higher = more binding, comparable within an allelic series).
